High-throughput results from PubChem.
Rows were chosen to be rich in hits. Some 2.5% of all compounds tested hit in one or more screens of this group.
Cruzain inh noDet: cruzain (T. cruzi) inhibition without detergent; purified cruzain, Z-FR-AMC fluorescence, no detergent; P25779; Potency, µM, inactives show max response, negative = inhibition, usual class: inhibitors; 200,000 compounds, 2.3% hits; AID 1476;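 note: plate controls were enzyme without inhibitor for no effect and buffer without enzyme for full effect; nearly all actives have a fitted effect of over 40% in size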
Target sequence (P25779 123-467 limits assumed): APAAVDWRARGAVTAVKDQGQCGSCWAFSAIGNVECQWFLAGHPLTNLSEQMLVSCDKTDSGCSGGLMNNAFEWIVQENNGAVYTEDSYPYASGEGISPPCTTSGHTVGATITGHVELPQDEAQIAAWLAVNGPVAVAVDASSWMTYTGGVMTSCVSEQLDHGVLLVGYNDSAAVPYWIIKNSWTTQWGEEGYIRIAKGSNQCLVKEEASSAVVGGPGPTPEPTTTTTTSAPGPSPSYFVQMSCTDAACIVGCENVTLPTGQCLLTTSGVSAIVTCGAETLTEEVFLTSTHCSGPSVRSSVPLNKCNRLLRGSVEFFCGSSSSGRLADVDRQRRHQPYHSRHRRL
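Detergent-free condition (0.00005% Triton X-100) in acetate buffer pH 5.5 with DTT. 1.5 nM enzyme and compound were pre-mixed 15 min, then 2 uM Z-FR-AMC substrate added; reaction progress from fluorescence change between first and third reads (60 s).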
Cruzain inh Det: cruzain (T. cruzi) inhibition with detergent. P25779. purified cruzain, Z-FR-AMC fluorescence, 0.01% Triton. Potency, µM, for inactives: max response, negative = inhibition, usual class: inhibitors. 200,000 compounds, 0.43% hits. AID 1478;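 note: plate controls were neutral wells for no effect and buffer without enzyme for full effect; nearly all actives have a fitted effect of over 40% in size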
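15 min RT preincubation of 1.5 nM cruzain with compound, then 2 uM Z-FR-AMC added; kinetic AMC fluorescence, 60 s delta. Triton X-100 0.01%, pH 5.5.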
An asterisk follows results filed as active; ? = inconclusive. Calls come from the whole dose curve; as a rule, active = well fitted curve in the direction sought with a large enough effect; inconclusive = small, poorly fitted or top-dose-only effect, or another doubt; inactive = no such curve, though single readings can be large; an effect the other way counts as inactive or inconclusive. Potency is the fitted concentration of half-maximal effect.

SMILES	Cruzain inh noDet	Cruzain inh Det
Cc1ccc(C(=O)Nc2nnc(SCc3cc(=O)c4c(C)ccc(C)c4[nH]3)s2)cc1	-29%	1%
N#CCC(=N)N1CCN(c2ccccc2)CC1	-4%	-3%
CCN(c1ccccc1)S(=O)(=O)c1ccc(Cl)c(NC(=O)COC(=O)c2ccc(Cl)c(N)c2)c1	25µM*	-4%
Cc1ccc(CNc2nc(N)c([N+](=O)[O-])c(NCc3ccccc3)n2)cc1	?	-2%
COC(=O)C1=NN(c2ccccc2)C2(S1)S/C(=C\c1ccccc1)C(=O)N2c1ccccc1 (centres undefined)	10µM*	2%
Cc1ccc(S(=O)(=O)N2CCN(CC(=O)NC3CCCc4ccccc43)CC2)cc1C (centres undefined)	?	1%
O=C(CN1c2ccccc2Sc2ccccc21)NNC(=S)Nc1ccc(Cl)cc1Cl	10µM*	8%
COc1ccc(NC(=O)c2nc(S(C)(=O)=O)ncc2N(Cc2ccc(C)cc2)Cc2ccco2)cc1Cl	10µM*	-3%
Cc1cc(N)ccc1-n1c(C)ccc1C	-2%	-5%
CCOc1ccccc1CNC(=O)c1ccc(Cn2c(SCc3ccccc3)nc3cccnc32)cc1	-23%	-5%
Cc1ccc(NC(=O)COC(=O)Cn2nc(C)c([N+](=O)[O-])c2C)c([N+](=O)[O-])c1	6%	-2%
Cc1[nH]c2ccccc2c1C(=O)CSc1ccccc1	2%	-5%
c1cn2cc(CSC3CCCCC3)nc2s1	-4%	-1%
CC(C)(C)c1ccc(-c2csc(NC(=O)CN3C(=O)NC4(CCCCC4)C3=O)n2)cc1	7.9µM*	2%
COc1ccc2sc(N(Cc3cccnc3)C(=O)c3ccc4c(c3)OCCO4)nc2c1	-16%	2%
N#CCC(=N)N1CCN(c2cccc(Cl)c2)CC1	13µM*	0%
Cc1sc2nc(SCc3nc(-c4ccccc4)no3)n(-c3ccccc3)c(=O)c2c1C	25µM*	-3%
CCC1=Nc2cc(C(=O)N3CCC(C)CC3)ccc2Sc2ccc(C)cc21	5%	-9%
CCOC(=O)c1cc2c(=O)n3ccccc3nc2n(CCCOC)c1=NC(=O)c1c(-c2c(F)cccc2Cl)noc1C	-1%	-1%
CCc1cccc(NC(=O)Cn2nc(-c3cc(C)ccc3C)ccc2=O)c1	17%	-9%
Cc1ccc(CNC(=O)Cc2nc3nc(C)cc(C)n3n2)cc1	-5%	1%
C=CCc1ccccc1OC[C@H](O)CNC(C)C	-1%	-3%
Cc1ccc(S(=O)(=O)NCCc2sc3nc(-c4ccccc4)nn3c2C)cc1C	10%	-6%
CCc1ccccc1NC(=O)Nc1nnc(N(C)Cc2ccccc2)s1	-8%	-7%
CCn1nc(C)c(CCN(C)C(=O)Nc2cc(Cl)ccc2C)c1C	3%	0%
SMILES	Cruzain inh noDet	Cruzain inh Det
Oc1c(CN2CCc3ccccc3C2)cc(Cl)c2cccnc12	-5%	0%
Cc1ccc(CNC(=O)c2cn(C)c3ccc(S(=O)(=O)N(C)C4CCCCC4)cc3c2=O)cc1	-15%	-1%
Cc1cccc2c1N(C(=O)c1ccco1)C(C)(C)c1ssc(=S)c1-2	-12%	5%
O=c1c2ccccc2nc(SCc2ccc([N+](=O)[O-])cc2)n1CCCO	?	-10%
N#Cc1c(NC(=O)CSc2ncn(-c3ccccc3)n2)sc2c1CCCC2	?	2%
COC(=O)C1=C(C)NC(=O)NC1c1cn(-c2ccccc2)nc1-c1ccc(OC)c(Cl)c1 (centres undefined)	0%	-11%
CC(=O)N1c2ccccc2CC1C(=O)N1CCN(c2cc(Cl)ccc2C)CC1 (centres undefined)	?	-3%
CCc1ccc2[nH]c3nc(SCc4nnc(-c5ccc(C)cc5)o4)nnc3c2c1	13µM*	0%
CCOC(=O)c1sc(NC(=O)c2ccccc2OC)nc1C	5%	-6%
COc1ccc(C(=O)Nc2ccc(C(=O)OCC(=O)c3cccc4ccccc34)cc2)cc1	1.6µM*	0%
O=C(Nc1nc(-c2cccs2)c(-c2cccs2)s1)C1(c2ccccc2)CC1	10µM*	-1%
CCC(Cc1ccccc1)NC(=O)c1csc2c1CCCCC2 (centres undefined)	23%	0%
O=C(Cn1c(=O)n(Cc2ccc3c(c2)OCO3)c(=O)c2ccccc21)N1CCCc2ccccc21	32µM*	-5%
Cc1ccc(CCNC(=O)CCCn2c(=O)c3ccccc3n(CC(=O)Nc3cc(Cl)ccc3C)c2=O)cc1	9%	8%
CCOC(=O)C1CCCN(C(=O)c2ccc3c(c2)N(Cc2ccc(Cl)cc2)C(=O)c2ccccc2S3=O)C1 (centres undefined)	?	-1%
O=C(N/N=C/c1ccncc1)c1cc2c(ccc3ccccc32)o1	-1%	-6%
O=C(CSc1nc(Cc2ccccc2)nc2ccccc12)Nc1nc2c(s1)CCCC2	25µM*	-9%
Cc1ccc(S(=O)(=O)c2c(COC(=O)c3ccccc3Cl)c(-c3ccccc3)nn2C)cc1	20µM*	3%
CCOC(=O)c1c(C#N)c(SCC(=O)Nc2ccc(OC)cc2)nc2c1CN(CC)CC2	25µM*	-3%
CCOc1ccc(NS(=O)(=O)c2ccc3[nH]cc(C(=O)NCCc4ccccc4)c(=O)c3c2)cc1	14%	-2%
CCC(Sc1nc2cc3c(cc2c(=O)n1CCCC(=O)NCc1ccc2c(c1)OCO2)OCO3)C(=O)NCCCOC (centres undefined)	11%	2%
CC(=O)c1ccc(NC(=O)COc2ccccc2-c2nc(-c3ccc(C)cc3)no2)cc1	10%	-8%
Clc1ccc(-c2nnc(-c3ccco3)nc2N2CCCCC2)cc1	-27%	-21%
Cc1ccc(CNC(=O)c2c(Nc3c(C)cccc3C)sc(C(=O)c3ccccc3)c2N)cc1	-18%	-2%
O=C(O)c1ccc(N2C(=O)CC(SC(=Nc3ccccc3)Nc3ccccc3)C2=O)cc1 (centres undefined)	-2%	-2%
SMILES	Cruzain inh noDet	Cruzain inh Det
C=CCSc1n[nH]c2nc3c(c(=O)n12)C1(CCCC1)Cc1ccccc1-3	10µM*	2%
CCOC(=O)n1c(=O)oc2ccccc21	2%	7%
CN1CCN(c2ccnc(-c3ccccc3C(F)(F)F)n2)CC1	-1%	4%
COc1cc(C2C(C#N)=C(N)Oc3c2ccc2ccccc32)ccc1OCC(=O)Nc1ccc(C)cc1 (centres undefined)	10µM*	-3%
CCOc1ccccc1NC(=O)c1c(NC(=O)CNCc2ccco2)sc2c1CCC2	10µM*	-1%
Cc1ccccc1NS(=O)(=O)c1cc(C(=O)Nc2cccc([N+](=O)[O-])c2)ccc1C	11%	-6%
COc1ccc(N(CC(O)Cn2c3ccccc3c3ccccc32)S(=O)(=O)c2ccccc2)cc1 (centres undefined)	16µM*	33%
CC(C)CC(C(=O)OCC(=O)Nc1cccc(Cl)c1)N1C(=O)C2CC=CCC2C1=O (centres undefined)	-19%	14µM*
COCCn1c(-c2ccco2)csc1=Nc1cccnc1	0%	-3%
Cc1ccc(C(=O)NCC(=O)OCC(=O)c2ccc(C)c([N+](=O)[O-])c2)cc1	13µM*	16µM*
COc1ccc2c(c1)c1c(c(=O)n(-c3cc(Cl)ccc3C)c(=O)n1CC(=O)N1CCCC1)n2C	15%	-3%
